Data from PubChem BioAssay.
Potency and affinity values are given separately. Calls of active or inactive are those of the source. Unless noted, cut-off not given; nearly all actives show IC50 up to about 0.98 µM.

Target: Calcium-dependent protein kinase 1 (Plasmodium falciparum (isolate 3D7)) (UniProt P62344)
Test: PfCDPK1 kinase inhibitors, biochemical, TCAMS library (AID 1159585);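 further: inhibitors leave more ATP so luminescence rises with inhibition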
Conditions: recombinant PfCDPK1, Kinase-Glo ATP depletion luminescence

Sequence of Calcium-dependent protein kinase 1 (Plasmodium falciparum (isolate 3D7)) (P62344 whole entry, looked up): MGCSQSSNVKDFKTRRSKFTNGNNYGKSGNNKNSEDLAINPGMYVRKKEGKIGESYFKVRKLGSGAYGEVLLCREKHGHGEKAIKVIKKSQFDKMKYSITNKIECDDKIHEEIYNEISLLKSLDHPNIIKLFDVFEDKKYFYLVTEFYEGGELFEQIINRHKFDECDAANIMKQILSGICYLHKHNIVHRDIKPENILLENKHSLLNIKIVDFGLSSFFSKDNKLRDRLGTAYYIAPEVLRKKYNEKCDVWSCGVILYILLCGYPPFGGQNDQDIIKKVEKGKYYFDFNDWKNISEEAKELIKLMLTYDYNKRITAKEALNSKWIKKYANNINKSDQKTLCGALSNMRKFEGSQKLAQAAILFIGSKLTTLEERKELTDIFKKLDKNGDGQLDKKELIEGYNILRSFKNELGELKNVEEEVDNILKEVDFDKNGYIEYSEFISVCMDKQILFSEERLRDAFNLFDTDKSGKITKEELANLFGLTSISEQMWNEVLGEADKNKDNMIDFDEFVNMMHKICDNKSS

outcome, inactive:
CC(C)CCN=C(N)c1ccc(OCCCCCOc2ccc(C(N)=NCCC(C)C)cc2)cc1
COc1ccc2nccc([C@@H](O)CN3CCC(NCc4cn5cc(F)ccc5n4)CC3)c2c1
CS(=O)(=O)c1ccc(CCNCc2ccc(-c3ccc(CN(C(=O)C4CC(=O)c5ccccc54)C4CCN(Cc5ccccc5)CC4)cc3)nc2)cc1 (stereo not given)
Cc1[nH]c(C)c(-c2ccc(C(=O)c3ccc(Cl)cc3)cc2)c(=O)c1Br
CCCNCc1ccc(-c2ccc(CN(CCOC)C(=O)c3ccccc3)cc2)nc1
CC(C)C(NC(=O)Cc1cccc2ccccc12)C(=O)Nc1cccc(C#N)c1 (stereo not given)
COc1ccccc1CCNc1nc(C)cc(N[C@@H](CC(C)C)C(=O)Nc2ccccc2)n1
CCC1(CC)CN(c2ccccc2)c2ccc(O)cc2S(=O)(=O)C1CC(C)C (stereo not given)
O=C(Nc1cc(C(F)(F)F)ccc1Cl)c1ccc(Cn2cc(Br)cn2)cc1
COc1cccc(NC(=O)Nc2ccc(-c3oc(C(=O)NCC(c4ccccc4)N(C)C)cc3-c3ccncc3)cc2)c1 (stereo not given)
CC(Cc1ccc(NC(=O)c2ccc(CNCc3ccccc3)cc2)cc1)N(CCc1cccc(Cl)c1)C(=O)OC(C)(C)C (stereo not given)
NC(=NCCc1ccc(Cl)c(Cl)c1)c1ccc2ccccc2c1
O=C(NC1CCCc2ccccc21)C1CCCN(C(=O)c2ccc(O)c(-c3ccc(Cl)c(Cl)c3)c2)C1 (stereo not given)
CC(C)CNC(=O)c1cncc(-c2ccc(CNCCCc3ccccc3)cc2)c1
O=C(/C=C/c1ccc(Cl)c(Cl)c1)NCCCCCN1CCC(NC(=S)Nc2ccc(F)cc2F)CC1
CN(C)C(C)(C)CN(Cc1ccc(-c2ccc(C(F)(F)F)cc2)cc1)C(=O)Cn1c(CCc2cccc(F)c2F)nc(=O)c2ccccc21
CCc1cccc2c(C#N)cn(CC(=O)Nc3ccc(OC)cc3)c12
COc1ccc2c(CCNc3nc(SC)ncc3C(=O)NCCc3ccc(F)cc3)c[nH]c2c1
COc1ccc(C(=O)[C@H]2C[C@@H]2CN(C)CCC(O)c2ccc(Cl)c(Cl)c2)cc1 (stereo not given in full)
Cc1nc(N)nc(N)c1-c1ccc(Br)cc1
COc1cc(Cc2cnc(N)nc2N)ccc1OCC(=O)Nc1ccc(C)cc1
O=C(/C=C/c1ccc(C(F)(F)F)cc1)NCCCCCN1CCN(C(=O)Nc2ccc(F)c(Cl)c2)CC1
O=C(NCc1cccc(OC(F)(F)F)c1)c1cnc2c(c1)nc(-c1cnc(-c3ccccc3)[nH]1)n2CCc1cnc[nH]1
Cc1cccc2[nH]c(-c3ccc(-c4ccc(CN5CCN(CCN6CCOCC6)CC5)cc4)cc3)nc12
Cc1nc(NCCCn2ccnc2)cc(-c2cncc(-c3ccc(OC(F)(F)F)cc3)c2)n1
Oc1ccc2[nH]cc(C3CCN(CCC(c4ccccc4)c4ccccc4)CC3)c2c1
COc1ccc2nccc(N3CCC(NCCNCc4ccc5c(n4)NC(=O)CS5)C3)c2n1 (stereo not given)
COc1cc(C)nc2ccc(NC(=O)c3ccc(C(=O)Nc4ccc5nc(C)cc(OC)c5c4)cc3)cc12
Cn1nc(-c2cccc(CN[C@@H]3CCc4ccc(O)cc43)c2)c2cnc(NC3CCCC3)nc21
Oc1ccc(CCNc2nc(NCCCOc3ccccc3-c3cccnc3)nc(N3CCNCC3)n2)cc1
CC(C)N1CCN(C(CN2CCN(CCCOc3cccc4ccccc34)CC2)c2ccc(F)cc2)CC1 (stereo not given)
O=C(Nc1cccc([N+](=O)[O-])c1)Nc1ccc(Cl)c(C(F)(F)F)c1
NC1CCN(c2nc(NCCCc3ccc(O)cc3)nc(NCc3ccccc3-c3ccc(C(F)(F)F)cc3)n2)CC1
CCc1ccc(-c2nc3cc(NC(=O)c4cc([N+](=O)[O-])cc([N+](=O)[O-])c4)ccc3o2)cc1
FC(F)(F)c1ccc2nc(-c3ccc(-c4ccc(CNCc5cnn(-c6ccccc6)n5)cc4)cc3)[nH]c2c1
Cc1ccc(C(=O)Nc2ccc(Nc3ccnc4cc(-c5ccccn5)ccc34)cc2O)cc1
COc1ccc(-c2ccc(NC(=O)c3ccc(C#N)cc3)cc2)cc1CN(C)CCN(C)C
COc1cccc(-c2ccc3c(-c4ccc(F)cc4)cnc(N)c3c2)c1
COc1ccc(CNC(=O)NC2CCN(c3ccnc(Nc4ccc(F)cc4)n3)CC2)cc1
O=C(NCCc1ccccc1)N(Cc1ccc(-c2cccc(CN3CCNCC3)c2)cc1)C1CCN(Cc2ccccc2)CC1

Target: Plasmodium falciparum protein kinase 6 (PK6, PF3D7_1337100) (UniProt Q8IDW1)
Sequence (Q8IDW1 1-305): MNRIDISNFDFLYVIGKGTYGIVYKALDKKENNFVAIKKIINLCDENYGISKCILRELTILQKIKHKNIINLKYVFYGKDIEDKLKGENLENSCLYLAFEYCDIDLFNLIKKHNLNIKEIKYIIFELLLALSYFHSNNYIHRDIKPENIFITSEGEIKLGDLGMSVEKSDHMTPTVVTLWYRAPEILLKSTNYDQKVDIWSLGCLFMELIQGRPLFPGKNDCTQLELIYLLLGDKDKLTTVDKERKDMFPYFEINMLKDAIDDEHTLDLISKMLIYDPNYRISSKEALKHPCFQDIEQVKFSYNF
Test: PfPK6 kinase inhibitors, biochemical, TCAMS library (AID 1159586; call rule not given here)
Conditions: recombinant PfPK6, Kinase-Glo ATP depletion luminescence

outcome, inactive:
CC(C)CCN=C(N)c1ccc(OCCCCCOc2ccc(C(N)=NCCC(C)C)cc2)cc1
COc1ccc2nccc([C@@H](O)CN3CCC(NCc4cn5cc(F)ccc5n4)CC3)c2c1
CS(=O)(=O)c1ccc(CCNCc2ccc(-c3ccc(CN(C(=O)C4CC(=O)c5ccccc54)C4CCN(Cc5ccccc5)CC4)cc3)nc2)cc1 (stereo not given)
Cc1[nH]c(C)c(-c2ccc(C(=O)c3ccc(Cl)cc3)cc2)c(=O)c1Br
CCCNCc1ccc(-c2ccc(CN(CCOC)C(=O)c3ccccc3)cc2)nc1
CC(C)C(NC(=O)Cc1cccc2ccccc12)C(=O)Nc1cccc(C#N)c1 (stereo not given)
COc1ccccc1CCNc1nc(C)cc(N[C@@H](CC(C)C)C(=O)Nc2ccccc2)n1
CCC1(CC)CN(c2ccccc2)c2ccc(O)cc2S(=O)(=O)C1CC(C)C (stereo not given)
O=C(Nc1cc(C(F)(F)F)ccc1Cl)c1ccc(Cn2cc(Br)cn2)cc1
COc1cccc(NC(=O)Nc2ccc(-c3oc(C(=O)NCC(c4ccccc4)N(C)C)cc3-c3ccncc3)cc2)c1 (stereo not given)
CC(Cc1ccc(NC(=O)c2ccc(CNCc3ccccc3)cc2)cc1)N(CCc1cccc(Cl)c1)C(=O)OC(C)(C)C (stereo not given)
NC(=NCCc1ccc(Cl)c(Cl)c1)c1ccc2ccccc2c1
O=C(NC1CCCc2ccccc21)C1CCCN(C(=O)c2ccc(O)c(-c3ccc(Cl)c(Cl)c3)c2)C1 (stereo not given)
CC(C)CNC(=O)c1cncc(-c2ccc(CNCCCc3ccccc3)cc2)c1
O=C(/C=C/c1ccc(Cl)c(Cl)c1)NCCCCCN1CCC(NC(=S)Nc2ccc(F)cc2F)CC1
CN(C)C(C)(C)CN(Cc1ccc(-c2ccc(C(F)(F)F)cc2)cc1)C(=O)Cn1c(CCc2cccc(F)c2F)nc(=O)c2ccccc21
CCc1cccc2c(C#N)cn(CC(=O)Nc3ccc(OC)cc3)c12
COc1ccc2c(CCNc3nc(SC)ncc3C(=O)NCCc3ccc(F)cc3)c[nH]c2c1
COc1ccc(C(=O)[C@H]2C[C@@H]2CN(C)CCC(O)c2ccc(Cl)c(Cl)c2)cc1 (stereo not given in full)
Cc1nc(N)nc(N)c1-c1ccc(Br)cc1
COc1cc(Cc2cnc(N)nc2N)ccc1OCC(=O)Nc1ccc(C)cc1
O=C(/C=C/c1ccc(C(F)(F)F)cc1)NCCCCCN1CCN(C(=O)Nc2ccc(F)c(Cl)c2)CC1
O=C(NCc1cccc(OC(F)(F)F)c1)c1cnc2c(c1)nc(-c1cnc(-c3ccccc3)[nH]1)n2CCc1cnc[nH]1
Cc1cccc2[nH]c(-c3ccc(-c4ccc(CN5CCN(CCN6CCOCC6)CC5)cc4)cc3)nc12
Cc1nc(NCCCn2ccnc2)cc(-c2cncc(-c3ccc(OC(F)(F)F)cc3)c2)n1
Oc1ccc2[nH]cc(C3CCN(CCC(c4ccccc4)c4ccccc4)CC3)c2c1
COc1ccc2nccc(N3CCC(NCCNCc4ccc5c(n4)NC(=O)CS5)C3)c2n1 (stereo not given)
COc1cc(C)nc2ccc(NC(=O)c3ccc(C(=O)Nc4ccc5nc(C)cc(OC)c5c4)cc3)cc12
Cn1nc(-c2cccc(CN[C@@H]3CCc4ccc(O)cc43)c2)c2cnc(NC3CCCC3)nc21
Oc1ccc(CCNc2nc(NCCCOc3ccccc3-c3cccnc3)nc(N3CCNCC3)n2)cc1
CC(C)N1CCN(C(CN2CCN(CCCOc3cccc4ccccc34)CC2)c2ccc(F)cc2)CC1 (stereo not given)
O=C(Nc1cccc([N+](=O)[O-])c1)Nc1ccc(Cl)c(C(F)(F)F)c1
NC1CCN(c2nc(NCCCc3ccc(O)cc3)nc(NCc3ccccc3-c3ccc(C(F)(F)F)cc3)n2)CC1
CCc1ccc(-c2nc3cc(NC(=O)c4cc([N+](=O)[O-])cc([N+](=O)[O-])c4)ccc3o2)cc1
FC(F)(F)c1ccc2nc(-c3ccc(-c4ccc(CNCc5cnn(-c6ccccc6)n5)cc4)cc3)[nH]c2c1
Cc1ccc(C(=O)Nc2ccc(Nc3ccnc4cc(-c5ccccn5)ccc34)cc2O)cc1
COc1ccc(-c2ccc(NC(=O)c3ccc(C#N)cc3)cc2)cc1CN(C)CCN(C)C
COc1cccc(-c2ccc3c(-c4ccc(F)cc4)cnc(N)c3c2)c1
COc1ccc(CNC(=O)NC2CCN(c3ccnc(Nc4ccc(F)cc4)n3)CC2)cc1
O=C(NCCc1ccccc1)N(Cc1ccc(-c2cccc(CN3CCNCC3)c2)cc1)C1CCN(Cc2ccccc2)CC1
